# This excerpt belongs to a sample that is enriched for hits.
# IDE exosite inh = exo-site inhibitors of human IDE, primary screen, biochemical, fluorescence anisotropy, probe displacement. Insulin-degrading enzyme (Homo sapiens), P14735. z-score at 20 µM. AID 1259349, 2017. 17,000 tested, 6.3% active. purified IDE, FL-6b probe fluorescence polarization; active compounds read low;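 active means z-score of -3 or lower, meaning strong loss of probe binding signal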;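 further: His-tagged human IDE residues 42-1019 made in E. coli with 30 nM FL-6b probe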
# Target sequence (P14735 42-1019 limits assumed): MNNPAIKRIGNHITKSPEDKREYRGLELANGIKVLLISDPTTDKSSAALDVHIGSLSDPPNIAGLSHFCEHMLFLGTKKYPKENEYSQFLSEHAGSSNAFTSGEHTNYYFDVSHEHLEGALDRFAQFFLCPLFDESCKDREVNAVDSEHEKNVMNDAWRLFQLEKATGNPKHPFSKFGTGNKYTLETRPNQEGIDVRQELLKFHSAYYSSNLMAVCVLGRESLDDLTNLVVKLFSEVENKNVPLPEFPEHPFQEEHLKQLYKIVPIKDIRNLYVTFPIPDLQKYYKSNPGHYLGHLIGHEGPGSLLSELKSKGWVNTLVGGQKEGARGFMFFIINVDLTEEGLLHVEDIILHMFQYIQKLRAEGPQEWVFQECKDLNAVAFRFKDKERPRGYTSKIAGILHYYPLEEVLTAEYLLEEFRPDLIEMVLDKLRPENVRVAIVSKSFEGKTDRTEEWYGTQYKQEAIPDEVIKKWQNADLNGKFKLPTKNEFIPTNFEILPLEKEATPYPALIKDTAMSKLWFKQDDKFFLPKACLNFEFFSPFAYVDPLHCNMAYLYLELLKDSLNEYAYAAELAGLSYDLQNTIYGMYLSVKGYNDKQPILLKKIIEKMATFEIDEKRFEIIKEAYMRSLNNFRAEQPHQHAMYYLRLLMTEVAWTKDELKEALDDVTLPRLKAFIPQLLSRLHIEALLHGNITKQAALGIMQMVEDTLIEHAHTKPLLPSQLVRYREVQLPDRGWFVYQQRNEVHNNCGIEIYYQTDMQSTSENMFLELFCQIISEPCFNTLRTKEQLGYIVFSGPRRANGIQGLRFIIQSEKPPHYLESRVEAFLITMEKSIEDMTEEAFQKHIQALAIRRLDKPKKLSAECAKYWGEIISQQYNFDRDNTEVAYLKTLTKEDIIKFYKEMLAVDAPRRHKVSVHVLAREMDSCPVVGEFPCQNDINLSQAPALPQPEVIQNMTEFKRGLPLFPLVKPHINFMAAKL
# * marks the source's active call; other numbers are inactive results; ! = a repeat was not active.
SMILES,IDE exosite inh
O=C(c1ccc(F)cc1)N1CC(=O)N2[C@H](CO)[C@@H](c3ccc(/C=C/c4ccccc4)cc3)[C@@H]2C1,0.7
COc1ccccc1S(=O)(=O)N1CC[C@@H]2[C@@H](CO)Nc3ccc(-c4ccc(C#N)cc4)cc3[C@@H]21,1.5
CC=Cc1ccc2n(c1=O)C[C@H]1[C@H](CO)[C@@H](C(=O)N(C)C)N(C(=O)CC)[C@@H]21 (mixture of isomers),1.5
C[C@H]1CN([C@@H](C)CO)C(=O)c2ccccc2-c2ccccc2CO[C@@H]1CN(C)C(=O)[C@@H]1CCCN1C,0.93
O=C(NC1CCCC1)N1CC(=O)N2[C@@H](CO)[C@H](c3ccc(/C=C/c4ccccc4)cc3)[C@@H]2C1,-6.5*
C/C=C/c1ccc([C@@H]2[C@@H](CO)N3CCCCN(S(=O)(=O)c4ccc(OC)cc4)C[C@@H]23)cc1,-0.93
C/C=C/c1ccc([C@H]2[C@@H](CO)N3C(=O)CN(C(=O)NC4CCCCC4)C[C@@H]23)cc1,-0.75
N#C[C@H]1[C@@H](c2ccc(C3=CCCC3)cc2)[C@H](CO)N1C(=O)C1CC1,0.67
COc1cccc(C#Cc2ccc([C@@H]3[C@@H](CO)N4C(=O)CN(C(=O)c5ccncc5)C[C@@H]34)cc2)c1,-3.2*
O=C(CC1CC1)N1CC(=O)N2[C@@H](CO)[C@H](c3ccc(-c4cccnc4)cc3)[C@@H]2C1,2.9
COc1ccccc1-c1ccc([C@H]2[C@@H](CO)N3CCCCN(C(=O)NC4CCCC4)C[C@H]23)cc1,-19*
CN1C(=O)c2cc(NC(=O)c3cccc(F)c3)ccc2OC[C@@H]2O[C@H](CC(=O)NCc3ccccc3Cl)CC[C@@H]21,-0.41
CCN(C[C@H]1N[C@H](CO)[C@H]1c1ccc(C2=CCCC2)cc1)C(=O)c1ccncc1,2.3
O=C(C[C@@H]1CC[C@@H]2[C@H](COC[C@H](O)CN2C(=O)c2ccc3c(c2)OCO3)O1)NC1CCC1,0.18
COc1ccc(C#Cc2ccc([C@@H]3[C@@H](CO)N4C(=O)CN(C(C)=O)C[C@H]34)cc2)cc1,3.6
COc1cccc(-c2ccc([C@H]3[C@H]4CN(C(=O)C5CCCCC5)CC(=O)N4[C@H]3CO)cc2)c1,-3.4*
COc1cccc(C(=O)Nc2ccc3c(c2)C(=O)N(C)[C@@H]2CC[C@@H](CC(=O)N[C@@H](C)c4ccccc4)O[C@H]2CO3)c1,-0.77
O=C(C[C@@H]1CC[C@@H](NC(=O)c2cccnc2)[C@H](CO)O1)NCc1ccc(Cl)c(Cl)c1,-0.58
C/C=C/c1ccc([C@H]2[C@@H](CO)N3C(=O)CN(Cc4ccc(C)cc4)C[C@@H]23)cc1,0.047
Cc1nn(C)cc1NC(=O)C[C@@H]1CC[C@H]2[C@H](COc3ccc(NC(=O)c4cccc(F)c4)cc3C(=O)N2C)O1,-0.27
O=C(c1ccncc1)N1C[C@@H]2N[C@H](C1)C2c1ccc(/C=C/c2ccccc2)cc1 (stereo partly drawn),-14*!
O=C(C1CCCCC1)N1CC(=O)N2[C@H](C1)[C@@H](c1ccc(C#Cc3cccc(F)c3)cc1)[C@@H]2CO,-0.09
Cn1cnc(S(=O)(=O)N2[C@@H]3CNC[C@H]2C3c2ccc(-c3ccc(F)cc3)cc2)c1 (stereo partly drawn),3.7
O=C(C1CCOCC1)N1CC(=O)N2[C@H](CO)[C@H](c3ccc(/C=C/c4ccccc4)cc3)[C@@H]2C1,-4.8*
COc1cccc(S(=O)(=O)N2CCCCN3[C@H](CO)[C@@H](c4ccc(C#CC5CC5)cc4)[C@@H]3C2)c1,3.8
SMILES,IDE exosite inh
CCCC#Cc1ccc([C@H]2[C@@H](CO)N3C(=O)CN(C(=O)c4ccccn4)C[C@H]23)cc1,3.1
COc1ccc(C#Cc2ccc([C@@H]3[C@@H](CO)N4C(=O)CN(C(=O)c5ccccc5)C[C@H]34)cc2)cc1,-0.18
CCCNC(=O)N1[C@H](C#N)[C@H](c2ccccc2C2=CCCC2)[C@@H]1CO,1.7
CN1C(=O)c2cc(NC(=O)Nc3ccc(Cl)cc3)ccc2OC[C@@H]2O[C@@H](CC(=O)NCCN3CCCCC3)CC[C@@H]21,-1.8
CN(C)CC(=O)N1[C@@H](C#N)[C@H](c2ccccc2-c2ccccc2F)[C@@H]1CO,1.2
C[C@@H]1CN([C@@H](C)CO)C(=O)c2cc(NS(=O)(=O)c3cn(C)cn3)ccc2O[C@H]1CN(C)S(=O)(=O)c1ccc(F)cc1,-0.032
COc1ccccc1-c1ccccc1[C@@H]1[C@@H](C#N)N(C(=O)C2CCC2)[C@@H]1CO,5.1
N#C[C@@H]1[C@@H](c2ccccc2)[C@H](CO)N1S(=O)(=O)c1ccc(-c2ccccc2)cc1,1.8
CC(=O)N1CCCCN2[C@H](CO)[C@@H](c3ccc(-c4cccc(C)c4)cc3)[C@H]2C1,-5.7*
C/C=C/c1ccc([C@@H]2[C@H](CO)N[C@H]2CN(C(=O)c2ccccc2F)C(C)C)cc1,0.85
COc1ccccc1-c1ccc(C2[C@H]3CNC[C@@H]2N3C(=O)Nc2ccccc2Cl)cc1 (stereo partly drawn),-3.2*
Cc1ccccc1-c1ccc([C@@H]2[C@@H](CO)N3C(=O)CN(C(=O)Nc4cccc(F)c4)C[C@H]23)cc1,-2.1
CCCC(=O)N1CCC2(CC1)CN[C@@H](CO)c1[nH]c3cc(OC)ccc3c12,0.32
COc1ccc(C#Cc2ccc([C@@H]3[C@H](CO)N4C(=O)CN(C(=O)c5ccncc5)C[C@@H]34)cc2)cc1,3.3
COCC(=O)N1CC(=O)N2[C@@H](CO)[C@H](c3ccc(C#CCc4ccccc4)cc3)[C@@H]2C1,-0.16
O=C([C@@H]1[C@@H](CO)[C@@H]2Cn3c(ccc(-c4ccc(F)cc4)c3=O)[C@@H]2N1Cc1cocn1)N1CCCCC1,0.84
OC[C@H]1[C@@H](c2ccc(-c3cccc(F)c3)cc2)[C@@H]2CN(CCC(F)(F)F)CCCCN12,1.3
N#C[C@H]1[C@H](c2ccc(C#Cc3ccccc3F)cc2)[C@@H](CO)N1C(=O)C1CCC1,3.7
OC[C@@H]1[C@H](c2ccc(-c3ccccc3F)cc2)[C@H]2CN(Cc3cncnc3)CCCCN12,-1.7
O=C(NC1CCCCC1)N1CC(=O)N2[C@H](CO)[C@@H](c3ccc(-c4ccncc4)cc3)[C@H]2C1,-0.66
O=S(=O)(c1ccccc1F)N1CCCCN2[C@H](C1)[C@H](c1ccc(-c3cccnc3)cc1)[C@@H]2CO,-0.54
CC(C)C#Cc1ccc([C@H]2[C@H]3CN(C(=O)Nc4ccccc4)CCCCN3[C@H]2CO)cc1,3.5
COc1cccc(C#Cc2ccc([C@H]3[C@@H](CO)N4C(=O)CN(C(=O)c5ccccc5)C[C@H]34)cc2)c1,-3.8*
CCCNC(=O)N1C[C@H](O)COC[C@@H]2O[C@H](CC(=O)OC)CC[C@H]21,0.97
Cc1ccc(-c2ccc([C@H]3[C@H]4CN(C(=O)NC(C)C)CC(=O)N4[C@H]3CO)cc2)cc1,-0.62
SMILES,IDE exosite inh
COc1ccc(-c2ccc([C@@H]3[C@H](CO)N4C(=O)CN(C(=O)c5cccnc5)C[C@@H]34)cc2)cc1,-1.5
COCC(=O)N1[C@@H]2c3cccc(=O)n3C[C@@H]2[C@@H](CO)[C@@H]1C(=O)NCc1ccccc1,0.14
COc1ccc(-c2ccc([C@H]3[C@@H](C#N)N(C(=O)c4cccc(F)c4)[C@@H]3CO)cc2)cc1,1.1
COCC(=O)N1CC(=O)N2[C@H](CO)[C@H](c3ccc(C#CC4CCCC4)cc3)[C@H]2C1,3.5
CCCC#Cc1ccc([C@@H]2[C@H]3CN(C(=O)CN4CCOCC4)CC(=O)N3[C@H]2CO)cc1,4.2
COCC(=O)N1CCCCN2[C@H](C1)[C@H](c1ccc(-c3cccc(C)c3)cc1)[C@@H]2CO,-3*
O=C(Nc1cccc(F)c1)N1CCCCN2[C@@H](CO)[C@@H](c3ccc(-c4ccncc4)cc3)[C@@H]2C1,5.5

# Screens from PubChem.
